The list is not random: actives were taken first. Their share in the collection is about 7.3%.
FLuc counter = inhibits or activates purified firefly luciferase, miR-21 counter-screen | P08659 | purified FLuc, Km substrates, luminescence inhibition | Potency, µM (titrated, usually from 57.5 µM), for inactives: at the highest dose activity change, negative = inhibition, hits mostly inhibitors | 360,000 tested, 6.9% active | AID 588342;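 note: plate controls were vehicle for no effect and reference inhibitor for full effect; nearly all actives have a fitted effect of over 55% in size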
Target sequence (P08659 whole entry, looked up): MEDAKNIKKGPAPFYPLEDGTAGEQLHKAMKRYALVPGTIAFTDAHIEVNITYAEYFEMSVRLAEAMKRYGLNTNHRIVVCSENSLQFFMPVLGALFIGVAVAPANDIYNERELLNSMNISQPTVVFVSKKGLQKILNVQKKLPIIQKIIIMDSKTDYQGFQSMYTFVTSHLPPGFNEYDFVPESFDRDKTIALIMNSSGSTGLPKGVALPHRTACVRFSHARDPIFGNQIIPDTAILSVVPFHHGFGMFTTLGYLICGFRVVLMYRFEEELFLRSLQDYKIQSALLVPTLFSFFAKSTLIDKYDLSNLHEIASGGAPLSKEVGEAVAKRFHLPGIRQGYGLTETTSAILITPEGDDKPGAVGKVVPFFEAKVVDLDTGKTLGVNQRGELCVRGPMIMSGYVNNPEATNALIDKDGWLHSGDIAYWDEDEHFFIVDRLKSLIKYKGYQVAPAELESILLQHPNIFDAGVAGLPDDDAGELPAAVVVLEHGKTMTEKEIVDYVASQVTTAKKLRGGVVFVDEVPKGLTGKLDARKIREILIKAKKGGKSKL
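Purified P. pyralis luciferase (10nM final) with 10uM D-luciferin and 10uM ATP (Km levels) in 50mM Tris acetate pH 7.5, 10mM Mg acetate, 0.01% Tween-20, 0.05% BSA; qHTS 6-point titration, ~60 µM downward; luminescence read.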
NPC1 promoter act = NPC1 promoter activation; Huh7 NPC1 promoter luciferase reporter, 24 h; Potency, µM (series often up to 9.22 µM), inactives show at the top dose activation, usual class: activators; 320,000 tested, 2.4% active; AID 485313; note: % of control where 0% means no effect; nearly all actives have a fitted effect of over 60% in size
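Readout is luciferase luminescence, reflecting NPC1 promoter activation in stably transfected Huh7 cells after 24 h compound exposure at 37 °C in reduced-serum medium with 10% FBS.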
ELG1 genotoxic = induces genotoxicity in HEK293T cells with luciferase-tagged ELG1; HEK293T ELG1-luciferase reporter, luminescence, 16 h; Potency, µM (top dose mostly 46 µM), without a hit: top-dose activity change, positive = activation, hits mostly activators; 330,000 tested, 1.3% active; note: % of control where 0% means no effect; nearly all actives have a fitted effect of over 60% in size
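Quantitative HTS format in 1536-well plates. HEK293T ELG1-luciferase reporter cells receive test compound and are incubated 16 hr at 37 °C, 5% CO2; ONE-Glo added, 30 min room temperature, then luminescence read.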
SMN2 splice up = enhancers of SMN2 splice variant expression; HEK293 SMN2-luciferase splicing reporter, luminescence, 30-36 h; Potency, µM (titrated, usually from 46.1 µM), inactives show top-dose activity change, positive = activation, usual class: activators; 210,000 tested, 2.8% active; AID 1458; note: % of control where 0% means no effect; nearly all actives have a fitted effect of over 55% in size
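HEK293 cells carry an SMN2 minigene-luciferase reporter in which exon 7 inclusion puts luciferase in frame. Cells were seeded at 2000 cells/well, attached for 10-12 hours, then exposed to compounds for 30-36 hours at 37C before ONE-Glo luminescence.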
Rab9 prom act = Rab9 promoter activation. Huh7 Rab9 promoter-luciferase reporter, luminescence, 24 h. Potency, µM (doses to about 9.22 µM), inactives show at the highest dose activation, negative = inhibition, most hits filed as activators. 320,000 tested, 2.8% active. AID 485297; note: % of control where 0% means no effect; nearly all actives have a fitted effect of over 60% in size
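Using Huh7 cells stably transfected with Rab9 promoter–luciferase, compounds were incubated 24 h at 37 °C, 5% CO2; luciferase luminescence was read 10 min after reagent addition.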
p53 reactivator = restores transcriptional activity of mutant p53; H1299 p53-A138V BP100-luciferase reporter, luminescence, 24 h; 320,000 tested, 0.063% active; Potency, µM (highest dose often 92.2 µM), inactives show at the highest dose activity change, positive = activation, actives largely listed as activators; AID 504706; note: % of control where 0% means no effect; nearly all actives have a fitted effect of over 45% in size
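p53-null H1299 cells stably carrying temperature-sensitive p53-A138V and a BP100-luciferase reporter were pinned with compounds (4-point, 1:5 series) and held 24 hrs at 37 deg C. Luminescence was read 10 min after detection reagent.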
Numbers without * were called inactive; u = inconclusive; x = not tested or not shown; [ ] = another dose, or the depositor's remark. Calls come from the whole dose curve; as a rule, active = well fitted curve in the direction sought with a large enough effect; inconclusive = small, poorly fitted or top-dose-only effect, or another doubt; inactive = no such curve, though single readings can be large; an effect the other way counts as inactive or inconclusive. Potency is the fitted concentration of half-maximal effect.

SMILES	FLuc counter	NPC1 promoter act	ELG1 genotoxic	SMN2 splice up	Rab9 prom act	p53 reactivator
CC(C)c1ccc(NC(=S)NC2CCCCCC2)cc1	16.9µM*	u	u	12.6µM*	u	8.1%
COc1cccc2cc(C(=O)Nc3ccccc3C)/c(=N/O)oc12	6.75µM*	u	u	x	17.4%[1.84 µM]	21.4%
CCOC(=O)c1c(C)c(-c2ccccc2)n(CC(=O)Nc2cccc(F)c2)c1C	-12.1%	x	x	-13.2%	x	x
O=c1sc2ccccc2n1COc1ccccc1	-2.3%	14.8%	6.5%	-17.1%	-7.1%	1.9%
CCn1cc(/C=N/NC(=O)c2ccc3c(c2)OCO3)c(C)n1	u	5.2%	2.5%	u	-3.0%	8.9%
CSc1nsc(/C=C/Nc2ccc(F)cc2)c1C#N	-13.3%	-6.9%	0.0%	2.1%	0.7%	-3.9%
COc1ccc(CC(=O)c2ccc(O)cc2O)cc1	u	u	u	-83.1%	u	18.0%
CC1=NN(C(N)=S)C(=O)C1N=Nc1cccc(Cl)c1 (stereo unspecified)	16.9µM*	u	u	x	u	u
COC(=O)c1ccccc1NC(=O)Cc1nc(-c2ccc(OC)cc2)no1	-17.6%	x	x	x	x	x
O=C(Nc1cccc(-c2nc3cc(Cl)ccc3o2)c1)C1CCCO1 (stereo unspecified)	-8.3%[2.3 µM]	9.2%	6.5%	25.1µM*	15.5%	20.2%
Cc1cc(C(=O)COC(=O)c2ccc[nH]c2=O)c(C)n1-c1ccccc1	1.69µM*	0.316µM*	0.82µM*	2.51µM*	0.282µM*	u
COc1ccc(NC(=O)c2ccc(C(=O)Nc3ccc(OC)cc3OC)cc2)c(OC)c1	-3.1%	-2.1%	u	-12.9%	-0.6%	-3.0%
CCOC(=O)Cn1c(=O)cc(C(F)(F)C(F)(F)F)c2c(C)nn(CC)c21	-3.0%	x	x	x	x	x
O=c1c2ccccc2oc2cc(-c3ccc(CN4CCOCC4)cc3)ccc12	6.75µM*	2.24µM*	-10.0%	x	u	u
Cc1ccc(C)c(N2CCN(C(=O)CN3C(=S)NC(C)(C)CC3C)CC2)c1 (stereo unspecified)	0.9%	-3.1%	-6.0%	-30.6%	-1.9%	-5.0%
CCCCCCCCCCCCCCCCCC(=O)NCC(COP(=O)([O-])OCC[N+](C)(C)C)OCC (stereo unspecified)	x	-8.4%[46.1 µM]	x	5.7%	-10.6%[46.1 µM]	x
COc1cccc(C(=O)c2cn(CC(=O)NCc3ccccc3)c3nc(C)ccc3c2=O)c1	2.8%	x	x	x	x	x
O=C(Nc1cn(-c2ccccc2)nc1-c1cccs1)c1ccco1	16.9µM*	12.6%	0.4%	2.1%	-6.6%	-1.0%
CC(=O)Nc1ccc2nc(-c3ccc(Br)o3)[nH]c2c1	3.79µM*	u	u	u	3.55µM*	u
NC(=O)c1ccccc1NC(=O)CCn1c(=S)oc2ccccc21	1.9%	1.1%	-1.3%	x	5.3%	0.6%
Cc1ccc(CSc2ncnc3ccccc23)cc1	u	1.0%	-2.8%	7.8%	4.3%	25.1%
Cc1nc(NCc2ccccc2)c2nc(-c3ccccc3)n(CC(C)(C)CN(C)C)c2n1	x	x	x	-7.9%	x	x
CCOC(=O)c1sc2nc(-c3ccccc3)ccc2c1N	0.19µM*	0.355µM*	0.517µM*	0.794µM*	0.282µM*	x
Cc1ccc(-c2cc(C(=O)N3N=C(C(F)F)CC3(O)C(F)F)c3ccccc3n2)cc1C (stereo unspecified)	7.57µM*	16.1%	-2.9%	8.2%	0.9%	u
O=C(NCCCc1ccccc1)c1cnc2n(c1=O)CCS2	u	u	20.7%	17.8µM*	u	u
SMILES	FLuc counter	NPC1 promoter act	ELG1 genotoxic	SMN2 splice up	Rab9 prom act	p53 reactivator
Cc1ccc(NC(=O)C(=O)c2c[nH]c3ccccc23)cc1	1.51µM*	0.631µM*	u	x	0.794µM*	18.1%
Cc1ccc(C(=O)Nc2ccc3nccnc3c2)cc1	0.953µM*	0.891µM*	u	3.16µM*	0.447µM*	-0.3%
Cn1cnnc1SCC(=O)Nc1sc2c(c1C#N)CCCCC2	26.9µM*	10.5%	7.5%	-17.1%	11.2%	5.8%
COc1cc(C2Nc3ccc4ncccc4c3C3=C2C(=O)CCC3)cc(OC)c1O (stereo unspecified)	-0.7%	-12.9%	u	10µM*	-19.6%	-8.0%
CNS(=O)(=O)c1ccc(NC(=O)c2csc(C)c2)cc1	-2.2%	-1.3%	15.0%	x	-18.0%	4.8%
Cc1nc(N2CCCC2)ncc1C(=O)N1CCN(c2ccccc2F)CC1	2.8%	x	x	x	x	x
CCC(C)NC(=O)c1cc(-c2cccc(OC)c2)on1 (stereo unspecified)	13.5µM*	x	x	11.2µM*	x	x
CCN(CC)c1ccc(CN2CCC(C(=O)NCc3ccc(C)cc3)CC2)cc1	23.9µM*	0.2%	3.4%	x	12.5%	4.1%
CC[C@H]1CC[C@H]2[C@@H]3CC=C4C[C@H](OC(C)=O)[C@@H](N)C[C@@]4(C)[C@H]3CC[C@@]12C	x	x	x	0.2%[9.22 µM]	x	x
O=C(CSCc1ccc(F)cc1)N1CCc2c([nH]c3ccccc23)C1c1ccc(Cl)cc1 (stereo unspecified)	0.6%	x	x	x	x	x
CN(C(=O)c1cccc(Nc2ccc(-c3ccc4c(c3)OCCO4)nn2)c1)C1CCCCC1	0.953µM*	u	-20.6%	-59.4%	u	u
COc1ccc(-c2cc(-c3cc(F)ccc3O)[nH]n2)cc1OC	8.49µM*	3.16µM*	u	u	3.98µM*	8.2%
Cc1ccccc1NC(=O)c1c(NC(=O)C(C)Oc2cccc(Cl)c2)sc2c1CCCC2 (stereo unspecified)	-11.1%	x	x	-6.9%	x	x
Cc1ccc(-c2cc(=O)[nH][nH]2)c(C)c1	-0.3%	0.8%	-3.4%	11.8%	-10.0%	4.7%
COC(=O)c1ccc(CSc2nnc(-c3c[nH]c4ccccc34)n2C)o1	0.8%	-1.7%	-4.0%	13.1%	-4.8%	-2.7%
O=C(CN1Cc2ccccc2C1=O)Nc1ccc2c(c1)OCCO2	23.9µM*	29.9%	4.7%[9.26 µM]	x	u	u
CCCCn1c(N)c(N(CCOC)C(=O)c2ccc(C)c(S(=O)(=O)N3CCCCC3)c2)c(=O)[nH]c1=O	2.4%	-2.5%	1.3%	x	-6.2%	-5.1%
COc1ccc(-c2cc(C(=O)OCC(=O)N3CCCC3)c3ccccc3n2)cc1	6.01µM*	15.1%	-2.4%	31.7%	15.3%	1.1%
Cc1ccc2oc(-c3ccc(C)c(NC(=O)C(C)(C)Oc4ccc(Cl)cc4)c3)nc2c1	3.79µM*	x	x	u	x	x
Cc1ccc(NC(=O)CSc2nccn2Cc2ccco2)cc1	19µM*	u	u	x	4.47µM*	4.3%
CCN(Cc1ccccc1)C(=O)C(CC(C)C)NS(=O)(=O)c1ccc2c(c1)CCN2C(C)=O (stereo unspecified)	1.0%	x	x	0.4%	x	x
CN(CCC#N)C(=O)COC(=O)c1c2c(nc3ccccc13)/C(=C/c1ccco1)CC2	10.7µM*	u	7.8%	22.4µM*	u	u
CC1(C)OC(=O)C(=CNc2cccc(C(=O)O)c2)C(=O)O1	15.1µM*	24.2%	1.5%	-0.3%	u	0.9%
COc1ccc2nc(NC(=O)CSc3nc(C)cc(C)n3)sc2c1	-20.0%	-0.7%	-4.2%	-24.0%	-0.6%	-3.5%
COc1ccc(C(=O)Cn2nnc(-c3ccccc3NC(=O)C(F)(F)F)n2)cc1	2.9%	-0.4%	0.8%	u	9.5%	4.8%
